From PubChem BioAssay (EPA / NIEHS)
Results filed as inconclusive are left out. The source made the active and inactive calls. How the source made its calls, unless noted: active means hit-call score of the fitted dose curve at least 0.9, where 1 is the maximum; inconclusive means response in the unintended direction; inactive means score below 0.9.

Legend:
[1] = Tanguay_ZF_120hpf_AXIS_legacy: (Legacy) Oregon State University Tanguay Lab 120 Hour Post-fertilization zebrafish Assay for Body Axis Malformation (AID 2283635);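 on AC50: potency for an increased fraction of larvae scored with body axis malformation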
Procedure, shortened: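 Chorion is removed with pronase at 4 hpf, then single 6 hpf embryos are dosed (final DMSO 0.64%) and held statically at 28C in sealed, foil-covered plates. At 120 hpf body axis malformation is recorded as present or absent.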

[2] = Tanguay_ZF_120hpf_EYE_legacy: (Legacy) Oregon State University Tanguay Lab 120 Hour Post-fertilization zebrafish Assay for Eye Malformation (AID 2283636)
Procedure, shortened: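 Read-out is binary presence or absence of eye malformation, scored by brightfield microscopy at 120 hpf. Single larvae were exposed from 6 hpf in embryo medium containing 0.64% DMSO, with DMSO as baseline.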

[3] = Tanguay_ZF_120hpf_SNOU_legacy: (Legacy) Oregon State University Tanguay Lab 120 Hour Post-fertilization zebrafish Assay for Snout Malformation (AID 2283637)
Procedure, shortened: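 Snout malformation read as a yes/no call on brightfield images of 120 hpf larvae (Tropical 5D strain). Static exposure began at 6 hpf on dechorionated embryos in 0.64% DMSO, with gain of signal analysed versus DMSO controls.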

[4] = Tanguay_ZF_120hpf_JAW_legacy: (Legacy) Oregon State University Tanguay Lab 120 Hour Post-fertilization zebrafish Assay for Jaw Malformation (AID 2283638)
Procedure, shortened: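 Steps: dechorionate 4 hpf embryos (pronase); plate 1/well at 6 hpf; add test chemical, 0.64% DMSO final; seal, cover, hold at 28C statically to 120 hpf; score jaw defect presence/absence microscopically. Dead embryos not scored.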

[5] = Tanguay_ZF_120hpf_OTIC_legacy: (Legacy) Oregon State University Tanguay Lab 120 Hour Post-fertilization zebrafish Assay for Otic Vesicle Malformation (AID 2283639)
Procedure, shortened: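 Tropical 5D wild-type zebrafish embryos statically exposed in 0.64% DMSO at 28C until 120 hpf; 5uM trimethyltin chloride as positive control. Otic vesicle malformation scored present/absent by brightfield; dead embryos not scored; gain fitted versus DMSO.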

[6] = Tanguay_ZF_120hpf_PE_legacy: (Legacy) Oregon State University Tanguay Lab 120 Hour Post-fertilization zebrafish Assay for Pericardial Edema (AID 2283640);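 on AC50: potency for increased incidence of pericardial edema versus DMSO baseline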
Procedure, shortened: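 Embryos from wild-type 5D adults were staged, then dosed in 0.64% DMSO. They were kept sealed in the dark at 28C until 120 hpf. Pericardial edema was then recorded as present or absent.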

[7] = Tanguay_ZF_120hpf_BRAI_legacy: (Legacy) Oregon State University Tanguay Lab 120 Hour Post-fertilization zebrafish Assay for Brain Malformation (AID 2283641)
Procedure, shortened: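 Wild-type 5D larvae, static waterborne exposure to 120 hpf, 28C, 0.64% v/v DMSO. Brightfield scoring of brain defects, binary; dead embryos excluded. Positive ctrl 5uM trimethyltin chloride.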

[8] = Tanguay_ZF_120hpf_SOMI_legacy: (Legacy) Oregon State University Tanguay Lab 120 Hour Post-fertilization zebrafish Assay for Somite Malformation (AID 2283647)
Procedure, shortened: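 Read-out: presence or absence of somite malformation in 120 hpf larvae, gain-of-signal relative to DMSO baseline. Embryos lacked chorion (pronase, 4 hpf) and were exposed statically from 6 hpf at 28C; dead larvae not scored.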

[9] = Tanguay_ZF_120hpf_PFIN_legacy: (Legacy) Oregon State University Tanguay Lab 120 Hour Post-fertilization zebrafish Assay for Pectoral Fin Malformation (AID 2283648);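 further: each larva judged yes or no for fin defect by brightfield with dead larvae skipped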
Procedure, shortened: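 5D WT zebrafish; pronase dechorionation 4 hpf; 1 embryo/well at 6 hpf; static exposure to 120 hpf, 28C, sealed, foil-covered; final DMSO 0.64% v/v; 5 uM trimethyltin chloride positive control; fin defect scored yes/no.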

[10] = Tanguay_ZF_120hpf_CFIN_legacy: (Legacy) Oregon State University Tanguay Lab 120 Hour Post-fertilization zebrafish Assay for Caudal Fin Malformation (AID 2283649)
Procedure, shortened: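 Binary presence or absence of caudal fin malformation at 120 hpf, read by brightfield microscopy, with DMSO as baseline. Larvae came from 5D wild-type embryos exposed statically from 6 hpf at 28C after pronase dechorionation.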

[11] = Tanguay_ZF_120hpf_PIG_legacy: (Legacy) Oregon State University Tanguay Lab 120 Hour Post-fertilization zebrafish Assay for Pigmentation Malformation (AID 2283650)
Procedure, shortened: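 Pronase dechorionation at 4 hpf; embryos plated at 6 hpf, one per well; static exposure, sealed and foil-covered, 28C, to 120 hpf; pigmentation read by brightfield, binary; DMSO 0.64% baseline, 5uM trimethyltin chloride positive control.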

[12] = Tanguay_ZF_120hpf_CIRC_legacy: (Legacy) Oregon State University Tanguay Lab 120 Hour Post-fertilization zebrafish Assay for Circulatory Malformation (AID 2283651)
Procedure, shortened: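 Dechorionated wild-type 5D zebrafish embryos, one per well, statically exposed from 6 to 120 hpf at 28C with 0.64% DMSO; circulatory malformation scored present/absent by brightfield microscopy at 120 hpf, dead embryos excluded.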

[13] = Tanguay_ZF_120hpf_SWIM_legacy: (Legacy) Oregon State University Tanguay Lab 120 Hour Post-fertilization zebrafish Assay for Swim Bladder Malformation (AID 2283654);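 further: swim bladder malformation in each larva scored yes or no under brightfield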
Procedure, shortened: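 Embryos lacking chorions were exposed individually and statically to test chemical from 6 to 120 hpf at 28C, with 0.64% DMSO as vehicle. At 120 hpf, swim bladder malformation was recorded as present or absent by brightfield microscopy.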

[14] = Tanguay_ZF_120hpf_NC_legacy: (Legacy) Oregon State University Tanguay Lab 120 Hour Post-fertilization zebrafish Assay for Notochord and Tail Malformation (AID 2283656)
Procedure, shortened: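 Dechorionated Tropical 5D wild-type zebrafish embryos, one per well from 6 hpf, statically exposed to 120 hpf at 28C in 0.64% DMSO final. Notochord distortion scored present/absent by brightfield; dead embryos excluded.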

[15] = read-out: solute carrier (SLC22A6), SLC22A6 (gene 9356); experiment: LTEA_HepaRG_SLC22A6: Life Technologies and Expression Analysis (LTEA) Assay for solute carrier (SLC22A6) using HepaRG (AID 2283653; active means hit-call score of the fitted dose curve at least 0.9, where 1 is the maximum; inactive means score below 0.9); settings: mRNA level, 48 h; actives raise or lower the signal
Procedure, shortened: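 Read-out is SLC22A6 transcript level by qRT-PCR, normalised to three housekeeping genes and fitted for gain or loss relative to 0.5% DMSO vehicle. Human HepaRG cells received chemicals at up to 100 uM for 48 h.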

[16] = read-out: solute carrier (SLC10A1), SLC10A1 (gene 6554); experiment: LTEA_HepaRG_SLC10A1: Life Technologies and Expression Analysis (LTEA) Assay for solute carrier (SLC10A1) using HepaRG (AID 2283657; active means hit-call score of the fitted dose curve at least 0.9, where 1 is the maximum; inactive means score below 0.9); settings: mRNA level, 48 h; actives raise or lower the signal
Procedure, shortened: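 Transcript levels were measured by qRT-PCR after human HepaRG cells received test chemical for 48 hours, up to 100 uM in half-log dilutions. Values come from bidirectional concentration-response fitting relative to 0.5% DMSO vehicle.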

[17] = read-out: matrix metalloproteinase-1 (MMP1), MMP1 (gene 4312); experiment: LTEA_HepaRG_MMP1: Life Technologies and Expression Analysis (LTEA) Assay for matrix metalloproteinase-1 (MMP1) using HepaRG (AID 2283658; active means hit-call score of the fitted dose curve at least 0.9, where 1 is the maximum; inactive means score below 0.9); settings: mRNA level, 48 h; actives raise or lower the signal
Procedure, shortened: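 HepaRG, ~100,000 cells/well, 48 h pre-culture; serum-free induction medium; test chemical 8 conc (max 100 uM, half-log), duplicate, 48 h; 0.5% DMSO; qRT-PCR MMP1, housekeeping-normalized; gain/loss fit vs DMSO.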

[18] = Tanguay_ZF_120hpf_TRUN_legacy: (Legacy) Oregon State University Tanguay Lab 120 Hour Post-fertilization zebrafish Assay for Truncated Body (AID 2283655)
Procedure, shortened: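 Truncated body is recorded as a binary endpoint at 120 hpf by brightfield imaging of wild-type 5D larvae. Exposure runs statically from 6 hpf at 28C with 0.64% DMSO; embryos dying earlier are not scored.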

[19] = read-out: kallikrein-3 (KLK3), KLK3 (gene 354); experiment: LTEA_HepaRG_KLK3: Life Technologies and Expression Analysis (LTEA) Assay for kallikrein-3 (KLK3) using HepaRG (AID 2283652; active means hit-call score of the fitted dose curve at least 0.9, where 1 is the maximum; inactive means score below 0.9); settings: mRNA level, 48 h; actives raise or lower the signal
Procedure, shortened: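 Differentiated human HepaRG cells in serum-free induction medium exposed 48 h in duplicate, eight-point half-log series from 100 uM in 0.5% DMSO. KLK3 mRNA by qRT-PCR, normalised to ACTB, GAPDH, POLR2A; bidirectional fit versus DMSO.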

Measured: AC50

Oc1cc(Cl)ccc1Oc1ccc(Cl)cc1Cl
not listed: [15] | [16] | [17] | [18] | [19]
inactive: all other assays above

ClC1C(Cl)C(Cl)C(Cl)C(Cl)C1Cl (centres undefined)
not listed: [18] | [19]
inactive: all other assays above

CCOCN(C(=O)CCl)c1c(C)cccc1CC
active: [1] 39 µM
not listed: [2] | [15] | [16] | [17] | [18] | [19]
inactive: all other assays above

Clc1ccccc1-c1nnc(-c2ccccc2Cl)nn1
inactive: [1] | [2] | [4] | [5] | [7] | [9] | [11] | [12] | [13] | [14]

CCC(C)(NC(=O)c1cc(Cl)c(C)c(Cl)c1)C(=O)CCl (centres undefined)
active: [2] 28.2 µM | [3] 25.4 µM
not listed: [8] | [11] | [15] | [16] | [17] | [18] | [19]
inactive: all other assays above

CC1(c2ccc(Oc3ccccc3)cc2)OC(=O)N(Nc2ccccc2)C1=O (centres undefined)
not listed: [6] | [8] | [13] | [15] | [16] | [17] | [19]
inactive: all other assays above

CNC(=O)Oc1ccccc1OC(C)C
not listed: [2] | [8] | [15] | [16] | [17] | [18] | [19]
inactive: all other assays above

CC(C)OC(=O)Nc1cccc(Cl)c1
active: [3] 34.2 µM | [6] 37.7 µM | [7] 39.5 µM
inactive: [1] | [2] | [5] | [8] | [9] | [10] | [11] | [13] | [14]

CNC(=O)CSP(=S)(OC)OC
not listed: [7] | [8] | [11] | [15] | [16] | [17] | [18] | [19]
inactive: all other assays above

OCCOc1ccccc1
not listed: [2] | [5] | [14] | [15] | [16] | [17] | [18] | [19]
inactive: all other assays above

CCC(C)Nc1c([N+](=O)[O-])cc(C(C)(C)C)cc1[N+](=O)[O-] (centres undefined)
active: [16] 72.9 µM
not listed: [7] | [12] | [14] | [18] | [19]
inactive: all other assays above

CC(C)N(C(=O)COc1nnc(C(F)(F)F)s1)c1ccc(F)cc1
inactive: [2] | [3] | [4] | [6] | [8] | [9] | [10] | [11] | [12] | [13]

O=C(O)CCCOc1ccc(Cl)cc1Cl
active: [1] 48.7 µM | [6] 24.2 µM
not listed: [5] | [9] | [15] | [16] | [17] | [18] | [19]
inactive: all other assays above

CCN(CC)C(=O)SCc1ccc(Cl)cc1
not listed: [2] | [5] | [15] | [16] | [17] | [18] | [19]
inactive: all other assays above

CNC(=O)Oc1cccc(N=CN(C)C)c1
inactive: [1] | [2] | [4] | [5] | [6] | [7] | [8] | [9] | [10] | [14]

CCCN(CCC)c1c([N+](=O)[O-])cc(C(F)(F)F)cc1[N+](=O)[O-]
not listed: [5] | [6] | [7] | [18] | [19]
inactive: all other assays above

Cc1[nH]c(=O)n(C(C)(C)C)c(=O)c1Cl
active: [16] 50 µM
not listed: [1] | [18] | [19]
inactive: all other assays above

O=C(NC(=O)c1c(F)cccc1F)Nc1ccc(OC(F)(F)C(F)OC(F)(F)F)c(Cl)c1 (centres undefined)
not listed: [1] | [7] | [15] | [16] | [17] | [18] | [19]
inactive: all other assays above

CC1(C)C(C=C(Cl)Cl)C1C(=O)OC(C#N)c1ccc(F)c(Oc2ccccc2)c1 (centres undefined)
active: [16] 50 µM
not listed: [5] | [8] | [14] | [18]
inactive: all other assays above

CCC(C)(C)C(=O)OC1=C(c2ccc(Cl)cc2Cl)C(=O)OC12CCCCC2
not listed: [7] | [14] | [15] | [16] | [17] | [18] | [19]
inactive: all other assays above

CCc1ccc(C(=O)NN(C(=O)c2cc(C)cc(C)c2)C(C)(C)C)cc1
not listed: [6] | [8] | [12] | [15] | [16] | [17] | [18] | [19]
inactive: all other assays above

O=C1c2ccccc2C(=O)N1SC(Cl)(Cl)Cl
not listed: [8] | [12] | [18] | [19]
inactive: all other assays above

COP(=S)(OC)Oc1ccc(SC)c(C)c1
not listed: [8] | [15] | [16] | [17] | [18] | [19]
inactive: all other assays above

COP(=O)(OC)OC=C(Cl)Cl
not listed: [4] | [15] | [16] | [17] | [18] | [19]
inactive: all other assays above

O=C(O)COc1ccc(Cl)cc1Cl
not listed: [2] | [8] | [13] | [15] | [16] | [17] | [18] | [19]
inactive: all other assays above
